In ChEMBL document CHEMBL2218924, “A broad activity screen in support of a chemogenomic map for kinase signalling research and drug discovery” (Biochem J, 2013):

What was measured:
[1] = molecular target: T1, Serine/threonine-protein kinase BRSK1 (Homo sapiens) (UniProt Q8TDC3); conditions: at 1 µM
T1 sequence (whole entry): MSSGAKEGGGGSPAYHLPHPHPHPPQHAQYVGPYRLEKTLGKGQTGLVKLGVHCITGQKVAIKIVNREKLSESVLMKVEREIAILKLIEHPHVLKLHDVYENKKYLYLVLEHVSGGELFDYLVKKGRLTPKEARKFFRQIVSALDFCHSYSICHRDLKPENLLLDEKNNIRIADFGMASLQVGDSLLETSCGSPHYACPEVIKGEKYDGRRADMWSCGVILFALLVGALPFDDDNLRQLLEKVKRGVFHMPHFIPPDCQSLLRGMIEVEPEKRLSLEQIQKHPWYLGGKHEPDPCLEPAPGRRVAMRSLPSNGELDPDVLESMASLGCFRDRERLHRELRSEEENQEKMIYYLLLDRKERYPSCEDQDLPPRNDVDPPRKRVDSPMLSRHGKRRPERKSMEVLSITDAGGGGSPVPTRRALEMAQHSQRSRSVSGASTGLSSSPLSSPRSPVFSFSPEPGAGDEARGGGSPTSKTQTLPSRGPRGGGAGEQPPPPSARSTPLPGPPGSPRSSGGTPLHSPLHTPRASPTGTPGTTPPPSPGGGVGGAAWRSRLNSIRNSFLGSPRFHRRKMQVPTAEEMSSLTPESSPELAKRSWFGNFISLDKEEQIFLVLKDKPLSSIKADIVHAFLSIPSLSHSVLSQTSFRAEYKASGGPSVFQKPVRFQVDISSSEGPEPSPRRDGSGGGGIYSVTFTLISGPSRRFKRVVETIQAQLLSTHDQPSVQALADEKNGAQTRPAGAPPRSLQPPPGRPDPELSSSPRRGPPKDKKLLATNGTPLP

[2] = molecular target: T1, Serine/threonine-protein kinase BRSK1 (Homo sapiens); conditions: at 10 µM
[3] = molecular target: T2, Serine/threonine-protein kinase BRSK2 (Homo sapiens) (UniProt Q8IWQ3); conditions: at 1 µM
T2 sequence (whole entry): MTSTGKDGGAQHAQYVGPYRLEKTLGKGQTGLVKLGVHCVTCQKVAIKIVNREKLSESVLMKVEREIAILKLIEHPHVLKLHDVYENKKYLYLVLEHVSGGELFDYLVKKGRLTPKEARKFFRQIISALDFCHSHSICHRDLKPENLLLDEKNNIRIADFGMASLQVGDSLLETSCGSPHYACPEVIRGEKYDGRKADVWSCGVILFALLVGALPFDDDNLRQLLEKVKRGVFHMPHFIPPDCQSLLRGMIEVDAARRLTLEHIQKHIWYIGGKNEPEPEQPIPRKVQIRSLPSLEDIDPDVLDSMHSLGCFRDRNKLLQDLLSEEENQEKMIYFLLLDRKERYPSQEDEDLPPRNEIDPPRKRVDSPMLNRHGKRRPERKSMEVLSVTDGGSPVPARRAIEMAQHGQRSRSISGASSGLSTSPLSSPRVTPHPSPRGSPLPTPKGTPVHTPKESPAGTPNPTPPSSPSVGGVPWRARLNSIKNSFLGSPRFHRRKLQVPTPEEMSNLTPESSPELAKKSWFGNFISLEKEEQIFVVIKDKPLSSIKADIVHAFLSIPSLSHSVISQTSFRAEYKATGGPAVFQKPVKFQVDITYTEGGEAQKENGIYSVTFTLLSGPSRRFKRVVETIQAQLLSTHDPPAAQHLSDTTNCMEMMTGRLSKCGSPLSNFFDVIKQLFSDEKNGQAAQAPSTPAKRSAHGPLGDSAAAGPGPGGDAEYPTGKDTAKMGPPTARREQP

[4] = molecular target: T2, Serine/threonine-protein kinase BRSK2 (Homo sapiens); conditions: at 10 µM
[5] = molecular target: T3, Cyclin-dependent kinase 1/cyclin B1 (Homo sapiens) (UniProt P06493+P14635); conditions: at 1 µM
T3 sequence (P06493 whole entry, looked up): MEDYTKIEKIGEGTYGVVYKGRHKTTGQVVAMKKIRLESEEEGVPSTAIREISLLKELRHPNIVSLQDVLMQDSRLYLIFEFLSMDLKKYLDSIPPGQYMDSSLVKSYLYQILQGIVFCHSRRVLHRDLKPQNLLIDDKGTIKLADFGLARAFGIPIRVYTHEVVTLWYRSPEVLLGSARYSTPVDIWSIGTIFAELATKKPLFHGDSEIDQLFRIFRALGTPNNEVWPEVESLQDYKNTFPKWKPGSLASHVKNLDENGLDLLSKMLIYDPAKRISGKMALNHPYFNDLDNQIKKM
T3 sequence (P14635 whole entry, looked up): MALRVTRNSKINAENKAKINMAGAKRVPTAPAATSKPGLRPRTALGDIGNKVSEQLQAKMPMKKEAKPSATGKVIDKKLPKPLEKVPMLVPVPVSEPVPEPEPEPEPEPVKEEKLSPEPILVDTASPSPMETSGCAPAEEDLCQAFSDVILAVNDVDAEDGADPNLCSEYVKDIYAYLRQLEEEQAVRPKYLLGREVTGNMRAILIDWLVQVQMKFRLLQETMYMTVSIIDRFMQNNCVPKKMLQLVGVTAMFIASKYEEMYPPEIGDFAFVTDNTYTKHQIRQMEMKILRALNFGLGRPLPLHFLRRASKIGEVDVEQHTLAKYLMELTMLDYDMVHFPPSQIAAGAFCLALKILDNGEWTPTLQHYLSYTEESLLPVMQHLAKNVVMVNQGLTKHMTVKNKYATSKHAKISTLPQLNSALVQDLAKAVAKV

[6] = molecular target: T3, Cyclin-dependent kinase 1/cyclin B1 (Homo sapiens); conditions: at 10 µM
[7] = molecular target: T4, Cyclin-dependent kinase 2/cyclin A (Homo sapiens) (UniProt P24941+P20248+P78396); conditions: at 1 µM
[8] = molecular target: T4, Cyclin-dependent kinase 2/cyclin A (Homo sapiens); conditions: at 10 µM
[9] = molecular target: T5, Cyclin-dependent kinase 2/cyclin E (Homo sapiens) (UniProt P24864+P24941+O96020); conditions: at 1 µM
[10] = molecular target: T5, Cyclin-dependent kinase 2/cyclin E (Homo sapiens); conditions: at 10 µM
[11] = molecular target: T6, CDK3/cyclin E (Homo sapiens) (UniProt P24864+O96020+Q00526); conditions: at 1 µM
T6 sequence (O96020 whole entry, looked up): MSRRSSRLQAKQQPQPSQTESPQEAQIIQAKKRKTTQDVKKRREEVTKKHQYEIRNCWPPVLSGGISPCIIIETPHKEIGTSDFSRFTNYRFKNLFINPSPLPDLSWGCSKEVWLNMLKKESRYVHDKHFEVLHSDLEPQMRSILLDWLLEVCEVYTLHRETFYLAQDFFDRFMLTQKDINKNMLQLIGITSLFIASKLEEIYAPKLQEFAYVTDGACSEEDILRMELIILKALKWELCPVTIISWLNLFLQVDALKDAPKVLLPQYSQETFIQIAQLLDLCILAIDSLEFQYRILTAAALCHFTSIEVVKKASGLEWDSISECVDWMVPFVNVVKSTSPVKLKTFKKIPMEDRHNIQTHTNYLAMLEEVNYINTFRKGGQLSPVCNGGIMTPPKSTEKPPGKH
T6 sequence (P24864 whole entry, looked up): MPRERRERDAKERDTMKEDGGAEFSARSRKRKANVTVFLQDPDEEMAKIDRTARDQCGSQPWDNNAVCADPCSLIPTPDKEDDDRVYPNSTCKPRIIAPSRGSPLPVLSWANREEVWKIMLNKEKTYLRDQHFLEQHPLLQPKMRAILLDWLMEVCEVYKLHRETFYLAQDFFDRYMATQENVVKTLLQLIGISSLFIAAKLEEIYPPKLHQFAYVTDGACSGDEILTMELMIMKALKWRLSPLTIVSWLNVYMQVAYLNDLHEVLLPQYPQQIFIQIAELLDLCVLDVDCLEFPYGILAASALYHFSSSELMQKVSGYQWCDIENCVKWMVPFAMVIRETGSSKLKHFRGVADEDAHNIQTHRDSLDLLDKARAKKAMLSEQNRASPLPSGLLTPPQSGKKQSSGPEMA
T6 sequence (Q00526 whole entry, looked up): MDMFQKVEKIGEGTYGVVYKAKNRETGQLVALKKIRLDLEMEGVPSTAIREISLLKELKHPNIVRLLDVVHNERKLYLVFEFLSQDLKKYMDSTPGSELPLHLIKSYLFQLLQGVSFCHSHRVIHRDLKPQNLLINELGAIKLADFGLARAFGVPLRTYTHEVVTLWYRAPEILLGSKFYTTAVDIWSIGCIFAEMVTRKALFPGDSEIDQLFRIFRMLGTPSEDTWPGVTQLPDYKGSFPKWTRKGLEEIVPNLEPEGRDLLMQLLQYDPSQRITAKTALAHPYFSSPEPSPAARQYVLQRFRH

[12] = molecular target: T6, CDK3/cyclin E (Homo sapiens); conditions: at 10 µM
[13] = molecular target: T7, Cyclin-dependent kinase 5/CDK5 activator 1 (Homo sapiens) (UniProt Q00535+Q15078); conditions: at 1 µM
Target sequence in this assay (Q00535 whole entry): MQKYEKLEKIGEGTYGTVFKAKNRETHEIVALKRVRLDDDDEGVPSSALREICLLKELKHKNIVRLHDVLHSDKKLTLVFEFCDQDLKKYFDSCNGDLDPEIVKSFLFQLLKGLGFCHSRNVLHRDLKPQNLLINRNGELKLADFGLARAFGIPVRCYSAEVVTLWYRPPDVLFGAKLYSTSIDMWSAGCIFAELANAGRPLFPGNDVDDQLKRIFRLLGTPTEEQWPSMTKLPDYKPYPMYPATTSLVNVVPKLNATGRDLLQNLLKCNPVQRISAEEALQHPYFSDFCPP
Target sequence in this assay (Q15078 99-307 partner limits assumed): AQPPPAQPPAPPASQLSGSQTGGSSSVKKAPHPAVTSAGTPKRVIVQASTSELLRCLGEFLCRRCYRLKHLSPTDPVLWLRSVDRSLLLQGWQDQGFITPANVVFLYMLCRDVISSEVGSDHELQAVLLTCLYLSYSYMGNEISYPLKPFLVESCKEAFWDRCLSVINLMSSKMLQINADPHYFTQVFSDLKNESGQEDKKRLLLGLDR

[14] = molecular target: T7, Cyclin-dependent kinase 5/CDK5 activator 1 (Homo sapiens); conditions: at 10 µM
Target sequence in this assay (Q00535 whole entry): as the sequence (Q00535 whole entry) above
Target sequence in this assay (Q15078 99-307 partner limits assumed): as the sequence (Q15078 99-307 partner limits assumed) above

[15] = molecular target: T7, Cyclin-dependent kinase 5/CDK5 activator 1 (Homo sapiens); conditions: at 1 µM; remark: listed apart in the source
Target sequence in this assay (Q00535 whole entry): as the sequence (Q00535 whole entry) above
Target sequence in this assay (Q15078 99-307 partner limits assumed): as the sequence (Q15078 99-307 partner limits assumed) above

[16] = molecular target: T7, Cyclin-dependent kinase 5/CDK5 activator 1 (Homo sapiens); conditions: at 10 µM; remark: listed apart in the source
[17] = molecular target: T8, CDK6/cyclin D3 (Homo sapiens) (UniProt P30281+Q00534); conditions: at 1 µM
[18] = molecular target: T8, CDK6/cyclin D3 (Homo sapiens); conditions: at 10 µM
[19] = molecular target: T9, Cyclin-dependent kinase 7/ cyclin H (Homo sapiens) (UniProt P51946+P50613); conditions: at 1 µM
[20] = molecular target: T9, Cyclin-dependent kinase 7/ cyclin H (Homo sapiens); conditions: at 10 µM

Nc1nc(Nc2ccc(S(N)(=O)=O)cc2)nn1C(=S)Nc1c(F)cccc1F
residual activity [1]: 0%
residual activity [2]: 0%
residual activity [3]: 0%
residual activity [4]: 1%
residual activity [5]: 0%
residual activity [6]: -1%
residual activity [7]: -2%
residual activity [8]: -1%
residual activity [9]: -1%
residual activity [10]: -2%
residual activity [11]: -2%
residual activity [12]: 0%
residual activity [13]: -2%
residual activity [14]: -1%
residual activity [15]: -2%
residual activity [16]: -1%
residual activity [17]: 19%
residual activity [18]: 3%
residual activity [19]: 2%
residual activity [20]: -2%

CO[C@H]1C[C@@H]2CC[C@@H](C)[C@@](O)(O2)C(=O)C(=O)N2CCCC[C@H]2C(=O)O[C@H]([C@H](C)C[C@@H]2CC[C@@H](O)[C@H](OC)C2)CC(=O)[C@H](C)/C=C(\C)[C@@H](O)[C@@H](OC)C(=O)[C@H](C)C[C@H](C)/C=C/C=C/C=C/1C
residual activity [1]: 70%
residual activity [2]: 68%
residual activity [3]: 97%
residual activity [4]: 139%
residual activity [5]: 120%
residual activity [6]: 108%
residual activity [7]: 129%
residual activity [8]: 113%
residual activity [9]: 105%
residual activity [10]: 96%
residual activity [11]: 90%
residual activity [12]: 86%
residual activity [13]: 90%
residual activity [14]: 92%
residual activity [15]: 78%
residual activity [16]: 100%
residual activity [17]: 88%
residual activity [18]: 89%
residual activity [19]: 88%
residual activity [20]: 94%

c1ccc(-c2n[nH]c3c2oc2ccccc23)cc1
residual activity [3]: 114%
residual activity [4]: 73%
residual activity [5]: 94%
residual activity [6]: 75%
residual activity [7]: 128%
residual activity [8]: 64%
residual activity [10]: 60%
residual activity [11]: 98%
residual activity [12]: 41%
residual activity [13]: 67%
residual activity [14]: 27%
residual activity [15]: 77%
residual activity [16]: 31%
residual activity [17]: 75%
residual activity [18]: 30%
residual activity [19]: 84%
residual activity [20]: 91%

Cc1cccc(-c2[nH]c(C(C)(C)C)nc2-c2ccc3c(c2)OCO3)n1
residual activity [1]: 97%
residual activity [2]: 106%
residual activity [7]: 133%
residual activity [8]: 103%
residual activity [10]: 98%
residual activity [11]: 90%
residual activity [12]: 89%
residual activity [13]: 83%
residual activity [14]: 88%
residual activity [15]: 92%
residual activity [16]: 97%
residual activity [17]: 104%
residual activity [18]: 106%
residual activity [19]: 100%
residual activity [20]: 95%

O=c1cc(-c2cccc3c2Sc2ccccc2S3)oc(N2CCOCC2)c1
residual activity [1]: 102%
residual activity [2]: 96%
residual activity [3]: 107%
residual activity [4]: 96%
residual activity [5]: 101%
residual activity [6]: 77%
residual activity [7]: 96%
residual activity [8]: 78%
residual activity [9]: 101%
residual activity [10]: 87%
residual activity [11]: 99%
residual activity [12]: 97%
residual activity [13]: 95%
residual activity [14]: 94%
residual activity [15]: 112%
residual activity [16]: 90%
residual activity [17]: 101%
residual activity [18]: 85%
residual activity [19]: 121%
residual activity [20]: 80%

Cc1cncc2cccc(S(=O)(=O)N3CCCN(C(=O)CN)C[C@H]3C)c12
residual activity [1]: 57%
residual activity [2]: 66%
residual activity [3]: 89%
residual activity [4]: 33%
residual activity [9]: 97%
residual activity [10]: 93%
residual activity [11]: 92%
residual activity [12]: 73%
residual activity [13]: 89%
residual activity [14]: 80%
residual activity [15]: 80%
residual activity [16]: 92%
residual activity [17]: 93%
residual activity [18]: 84%
residual activity [19]: 78%
residual activity [20]: 89%

c1ccc(-c2n[nH]cc2-c2ccnc3ccccc23)nc1
residual activity [1]: 104%
residual activity [2]: 58%
residual activity [10]: 94%
residual activity [11]: 83%
residual activity [12]: 79%
residual activity [13]: 83%
residual activity [14]: 63%
residual activity [19]: 98%
residual activity [20]: 95%

C[C@@H](N)[C@H]1CC[C@H](C(=O)Nc2ccncc2)CC1
residual activity [1]: 106%
residual activity [2]: 107%
residual activity [3]: 123%
residual activity [4]: 82%
residual activity [6]: 85%
residual activity [11]: 117%
residual activity [12]: 112%
residual activity [13]: 99%
residual activity [14]: 85%
residual activity [15]: 117%
residual activity [16]: 78%
residual activity [17]: 108%
residual activity [18]: 109%
residual activity [19]: 101%
residual activity [20]: 93%
